# Assay results: publication PMC4336329 (PLoS ONE, 2015)
# Out of some 310,000 compounds screened, about 2,200 (0.71%) showed an effect of 50% or more. Effects have a minus sign here. What follows is part of a selection rich in strong results, with near analogues and random picks from the rest.
# Target: human ether-à-go-go-related gene (hERG) potassium channel (human, UniProt Q12809)
# Test: primary screen, population patch clamp on CHO cells stably expressing hERG; higher = less effect of the substance
# Sequence of human ether-à-go-go-related gene (hERG) potassium channel (Q12809 whole entry, looked up): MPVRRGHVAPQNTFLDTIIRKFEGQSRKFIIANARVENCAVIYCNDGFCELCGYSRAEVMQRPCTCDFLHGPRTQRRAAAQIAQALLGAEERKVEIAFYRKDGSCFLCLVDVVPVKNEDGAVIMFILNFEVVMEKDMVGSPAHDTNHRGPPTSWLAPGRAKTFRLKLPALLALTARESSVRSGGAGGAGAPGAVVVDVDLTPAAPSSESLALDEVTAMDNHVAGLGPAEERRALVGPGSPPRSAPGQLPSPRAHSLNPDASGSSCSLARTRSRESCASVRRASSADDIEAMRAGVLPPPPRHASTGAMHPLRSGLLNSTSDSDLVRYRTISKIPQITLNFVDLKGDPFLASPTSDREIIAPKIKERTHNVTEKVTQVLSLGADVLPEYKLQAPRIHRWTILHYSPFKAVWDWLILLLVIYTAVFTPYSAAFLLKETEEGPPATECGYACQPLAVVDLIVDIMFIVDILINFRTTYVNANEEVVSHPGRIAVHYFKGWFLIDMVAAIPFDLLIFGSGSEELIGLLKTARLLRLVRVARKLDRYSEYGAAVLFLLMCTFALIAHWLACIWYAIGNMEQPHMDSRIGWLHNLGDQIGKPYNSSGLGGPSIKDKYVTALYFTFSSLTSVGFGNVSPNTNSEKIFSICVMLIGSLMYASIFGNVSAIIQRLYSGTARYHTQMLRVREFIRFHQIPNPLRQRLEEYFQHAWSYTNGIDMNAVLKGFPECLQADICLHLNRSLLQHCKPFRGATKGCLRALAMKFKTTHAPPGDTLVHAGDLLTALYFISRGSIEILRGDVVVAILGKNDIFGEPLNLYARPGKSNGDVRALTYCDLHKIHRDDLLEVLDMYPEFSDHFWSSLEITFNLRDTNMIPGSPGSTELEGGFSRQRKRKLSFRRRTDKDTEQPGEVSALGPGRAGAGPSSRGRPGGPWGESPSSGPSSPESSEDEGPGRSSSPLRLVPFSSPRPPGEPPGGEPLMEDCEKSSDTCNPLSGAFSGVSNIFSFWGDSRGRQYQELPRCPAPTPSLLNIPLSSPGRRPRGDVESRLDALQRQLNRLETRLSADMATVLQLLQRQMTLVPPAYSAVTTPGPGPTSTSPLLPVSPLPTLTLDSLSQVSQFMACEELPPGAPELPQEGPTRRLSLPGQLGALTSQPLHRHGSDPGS
row,SMILES,"hERG current change (%, negative = inhibition) at 1uM [%]"
1,Cc1ccccc1OCC(=O)Nc1ccccc1C(=O)N1CCCCC1,-4.24
2,CCC(NS(=O)(=O)c1ccc(C)cc1)C(=O)N1CCOCCOCCOCC1 (stereo not drawn),20.3
3,COc1ccc(-c2[nH]ncc2CN2CCC(OCc3ccccn3)CC2)c(F)c1,2.13
4,Cc1ccccc1OCCN1CCC(Cc2ccccc2)CC1.O=C(O)C(=O)O,-10
5,CCOC(=O)C1(CCc2ccccc2)CCN(Cc2c(O)cccc2OC)CC1,-28.7
6,Cc1cccn2c(=O)c3cc(C(=O)NCCc4ccccc4)c(=N)n(Cc4ccco4)c3nc12,-35.5
7,COc1cc(NS(C)(=O)=O)ccc1Nc1c2ccccc2nc2ccccc12.Cl,-59.7
8,COc1ccc(OC)c(CN2CCN(C(=O)Cc3ccccc3)CC2)c1.O=C(O)C(=O)O,17.6
9,CCOc1cccc(CN2CCC(n3nccc3NC(=O)CCCc3ccccc3)CC2)c1,9.19
10,Cc1cc(N2CCN(S(=O)(=O)c3ccc(C)c(C)c3)CC2)c2ccccc2n1,-18.3
11,CC1CCCN(CC(O)COc2ccc(Cl)cc2)C1.Cl (stereo not drawn),-32.2
12,COC(=O)COc1ccc(NC(=O)C(c2ccccc2)c2ccccc2)cc1,6.63
13,CC(C)OCC(O)CN1CCC(Cc2ccccc2)CC1.Cl (stereo not drawn),-2.15
14,CC(=O)O.Cc1nc(NCCc2ccc(F)cc2)c(C#N)c(C)c1[N+](=O)[O-],-41.9
15,COc1ccc(OC)c(NC(=O)NC2CCCCCCC2)c1,9.24
16,CN1C(=O)[C@@H]2[C@H](C1=O)[C@@H]1C(=O)Nc3ccccc3C(=O)N1[C@@H]2c1ccc(Br)cc1,-16.7
17,N/C(=N\N=C\c1ccc(O)cc1O)N[N+](=O)[O-],8.72
18,CCn1ccnc1CN1CCC(CO)(CCOc2ccccc2)CC1,13.1
19,Cc1ccc(S(=O)(=O)N2CCC(C(=O)OCC(=O)N(CC(C)C)C3CCS(=O)(=O)C3)CC2)cc1C (stereo not drawn),10.8
20,Cc1ccc(NC(=O)CSc2ccc3nnc(-c4ccccn4)n3n2)cc1,5.84
21,CC(=O)c1cccc(NC(=O)C(NC(C)C)c2ccccc2)c1 (stereo not drawn),10

row,SMILES,"hERG current change (%, negative = inhibition) at 1uM [%]"
1,COc1ccccc1OCC(O)Cn1c(=N)n(CCN2CCCCC2)c2ccccc21.Cl (stereo not drawn),-27.9
2,COc1ccccc1C(=O)Nc1ccnn1C1CCN(C/C=C/c2ccccc2)CC1,-85.6
3,CC(C)n1c(=N)c(C(=O)NCCc2ccccc2)cc2c(=O)n3ccccc3nc21,-78.6
4,Cc1ccc(C(=O)N/C(=C\c2ccc(F)cc2)C(=O)NCCN2CCOCC2)cc1,-79.1
5,O=[N+]([O-])c1ccc(-c2nc(Nc3ccc(O)cc3)c3ccccc3n2)cc1,13
6,OC(CCCN1CCC(O)(c2ccc(Cl)cc2)CC1)c1ccc(F)cc1 (stereo not drawn),-72.7
7,c1ccc2c(N3CCCCC3)nc(N3CCCC3)nc2c1,-64.6
8,Cc1ccc(S(=O)(=O)N(CC(O)CN2CCOCC2)c2cc(Cl)ccc2Cl)cc1.Cl (stereo not drawn),-2.22
9,O=C(CSc1nc2[nH]ncc2c(=O)[nH]1)Nc1ccc(F)cc1,13.3
10,CCCCN(C(=O)/C=C/c1ccco1)c1c(N)n(Cc2ccccc2)c(=O)[nH]c1=O,7.19
11,OCCC1CN(Cc2cccn2-c2nccs2)CCN1CCc1ccccc1 (stereo not drawn),-57.1
12,COc1ccc(Cn2nnnc2C(c2ccc(F)cc2)N2CCN(C3CCCC3)CC2)cc1 (stereo not drawn),-15
13,COc1ccc(/C=C/CN2CCN(Cc3ccc(F)cc3)C(CCO)C2)cc1 (stereo not drawn),-3.48
14,COc1ccc(F)cc1C(=O)C1CCCN(C(=O)C2=C(C)OCCO2)C1 (stereo not drawn),14.5
15,CCOc1cccc(-c2nn3c(-c4cc(C)[nH]n4)nnc3s2)c1,-8.21
16,Cc1ccc(C(C(=O)NC2CCCC2)N(Cc2ccccc2)C(=O)c2csnn2)o1 (stereo not drawn),12.4
17,CC(C)CC(C)NC(=O)c1ccc(C(F)(F)F)cc1 (stereo not drawn),10.6
18,CCCN1CCC(=O)N([C@H](COc2ccccc2)c2ccccc2)CC1,-76.5
19,CC1CCCCN1CCNC(=O)CCc1nnc2n(Cc3ccccc3)c(=O)c3ccccc3n12 (stereo not drawn),-8.67
20,O=C(O)C(=O)O.O=C(c1ccccc1)c1ccc(OCC(O)CNCc2ccc(F)cc2)cc1 (stereo not drawn),-0.143
21,O=C(c1ccc(CNc2c(N3CCCC3)c(=O)c2=O)cc1)N1CCc2ccccc2C1,-3.76

row,SMILES,"hERG current change (%, negative = inhibition) at 1uM [%]"
1,COc1ccc(C2C(C(=O)Nc3cccnc3)=C(C)Nc3nc(-c4cccs4)nn32)cc1 (stereo not drawn),-2.21
2,Cc1ccc2c(c1)N(C(=O)CCC(=O)NCc1cccnc1)CCO2,-4.63
3,CN(C)c1ccc(C(=O)c2ccccc2C(=O)O)c(O)c1,13.2
4,COCCCn1c(=NC(C)=O)c(C#N)cc2c(=O)n3cccc(C)c3nc21,-7.03
5,CC(=O)[O-].[K+].c1ccc2c(c1)OCCOCCOc1ccccc1OCCOCCO2,-80.7
6,COc1ccccc1NC(=O)N1CCN(c2ccc3nnc(-c4ccc(F)cc4)n3n2)CC1,13.5
7,COc1ccc(OC)c(CN2CCC(CNC(=O)Nc3cccc(Cl)c3)CC2)c1,-26.3
8,CCn1c(=O)c(C(=O)CN(C)Cc2ccc(F)cc2)c(N)n(Cc2ccccc2)c1=O,-33.6
9,Cc1ccc(S(=O)(=O)N2CCN(C(=O)CCC(=O)N3CCc4ccccc43)CC2)cc1,3.11
10,Cc1cccc(CN2CCN(CC(=O)NCCCN3CCN(c4ccc(F)cc4)CC3)C2=O)c1,-54.5
11,CNC(=O)Cn1ncc2c3ccccc3n(C)c2c1=O,13.1
12,CCOc1ccc(CN2CCCC(CNC(=O)c3ccc(F)cc3)C2)cc1CO (stereo not drawn),-50.5
13,CCCCC(=O)N1CCCC(c2nc3c(nnn3Cc3cc(C)ccc3C)c(=O)[nH]2)C1 (stereo not drawn),3.86
14,COc1cc(C(C)=O)ccc1OCC(O)CNCC1(N2CCCCC2)CCCCC1.O=C(O)C(=O)O (stereo not drawn),2.35
15,N#Cc1ccc(CSc2nnc(-c3ccncc3)n2CCc2ccccc2)cc1,-78.2
16,CC(Oc1ccc(Cl)cc1)C(=O)OCC(=O)Nc1ncc(Cl)cc1Cl (stereo not drawn),3.29
17,O=C(COc1ccc2ccc(=O)oc2c1)Nc1nccs1,2.46
18,Cc1nn(-c2ccccn2)c2c1-c1nc(N3CCOCC3)ncc1CC2,8.1
19,Br.CCCCN1C2=NCCCN2c2ccccc21,-6.43
20,COc1cccc(CC2(CO)CCCN(Cc3ccccc3-c3ccco3)C2)c1 (stereo not drawn),-55.6
21,COc1ccccc1/C=C/CN1CCC(Oc2ccc(C(=O)N3CCCCC3)cc2)CC1,7.23
